In PubChem BioAssay AID434970 (Sanford-Burnham Center for Chemical Genomics, 2010):
Hit rate of the full screen: of about 11,000 compounds, about 310 (2.8%) were called active. No stated cut-off is given here; in the data, active means activity change below about -85%; inactive means the rest. For the sample, actives were picked, then their nearest neighbours and some compounds at random.

test system: intestinal alkaline phosphatase [Mus musculus]; assay: activators of mouse IAP, confirmation, biochemical, luminescence, single concentration (AID 434970); conditions: purified mouse IAP, CDP-Star luminescence, 30 min, at 10 µM; activation factor: measured here: IAP activation factor, stronger effect = higher value; activity change, negative = activation: stronger effect = lower value

Question: For `NC(=O)C1CCN(CC(=O)Nc2ccccn2)CC1`, which activation factor is on record?
Answer: 0.922

Question: And the activity change, negative = activation?
Answer: 7.8% (inactive)

Question: How did the activation factor turn out when `COc1ccc(N=NC2=C(O)CC(C)(C)CC2=O)c(OC)c1` was run?
Answer: 0.743

Question: And the activity change, negative = activation?
Answer: 25.7% (inactive)

Question: What does the source list for `O=C1C[C@@H]2CCN3C(=O)CCC[C@@H]([C@H]23)[C@@H]1Cc1ccccc1`?
Answer: activation factor: 0.964; activity change, negative = activation: 3.55% (inactive)

Question: How did the activation factor turn out when `O=C1OCCN1C(=O)[C@H]1[C@H](c2ccccc2)C(c2cccc(Cl)c2)=NN1c1ccccc1` was run?
Answer: 1.01

Question: And the activity change, negative = activation?
Answer: -1.05% (inactive)

Question: Which activation factor does the source give for `CCc1ccc(NC(=O)c2sccc2-n2cccc2)cc1` here?
Answer: 1.04

Question: And the activity change, negative = activation?
Answer: -4.35% (inactive)

Question: Which results are given for `O=C(NCc1ccc2c(c1)OCO2)c1cccnc1`?
Answer: activation factor: 1.13; activity change, negative = activation: -13% (inactive)

Question: How did the activation factor turn out when `CCOC(=O)c1ccc(NC(=O)NCc2ccc(OC)cc2)cc1` was run?
Answer: 1.49

Question: What about the activity change, negative = activation of the same compound?
Answer: -49% (inactive)

Question: How did the activation factor turn out when `S=C(NCCc1ccc(Cl)cc1)Nc1ccc(Cl)cc1Cl` was run?
Answer: 1.36

Question: And the activity change, negative = activation?
Answer: -36.1% (inactive)

Question: Which results are given for `CCCCNC(=O)Nc1ccc2c(c1)N(C)C(=O)c1ccccc1S2`?
Answer: activation factor: 2.25; activity change, negative = activation: -124% (active)

Question: Which results are given for `CCOC(=O)C1=CN(Cc2cccc(F)c2)S(=O)(=O)N(CC)C1c1ccc(F)c(Cl)c1` (stereo not given)?
Answer: activation factor: 1.1; activity change, negative = activation: -9.9% (inactive)

Question: With `Cc1ccccc1NC(=O)/C(=C\c1cccs1)NC(=O)c1ccccc1` as the compound, how does the activation factor read?
Answer: 1.02

Question: What about the activity change, negative = activation of the same compound?
Answer: -1.5% (inactive)

Question: `CC[C@]1(C(=O)OC)[C@H]2C(=O)N(C)C(=O)[C@H]2[C@H]2CN(C)C(=NC3CCCCC3)N21` was tested. Which activation factor did it give?
Answer: 0.984

Question: And the activity change, negative = activation?
Answer: 1.6% (inactive)

Question: How did the activation factor turn out when `O=C(O)c1ccccc1NC(=S)NC(NC(=O)c1ccccc1[N+](=O)[O-])C(Cl)(Cl)Cl` (stereo not given) was run?
Answer: 0.83

Question: What about the activity change, negative = activation of the same compound?
Answer: 17% (inactive)

Question: Which activation factor does the source give for `CNC[C@@H]1Oc2ccc(NC(=O)Nc3cccc4ccccc34)cc2C(=O)N([C@@H](C)CO)C[C@@H]1C` here?
Answer: 2.43

Question: What about the activity change, negative = activation of the same compound?
Answer: -143% (active)

Question: For `COc1ccccc1NS(=O)(=O)c1cc(NC(=O)Nc2cccc(C)c2)ccc1N1CCCCC1`, which activation factor is on record?
Answer: 3.78

Question: What about the activity change, negative = activation of the same compound?
Answer: -278% (active)

Question: For `COc1ccccc1NS(=O)(=O)c1cccc(NC(=O)Nc2ccc(Cl)cc2)c1`, which activation factor is on record?
Answer: 1.92

Question: And the activity change, negative = activation?
Answer: -92.2% (active)

Question: How did the activation factor turn out when `CCn1c(NCc2ccc(N(C)C)cc2)nc2ccccc21` was run?
Answer: 1.11

Question: What about the activity change, negative = activation of the same compound?
Answer: -10.6% (inactive)

Question: How did the activation factor turn out when `COC(=O)C(NC(=O)CCc1c(C)nc2ncnn2c1C)C(C)C` (stereo not given) was run?
Answer: 0.949

Question: And the activity change, negative = activation?
Answer: 5.15% (inactive)

Question: For `COc1cc(-c2noc(CCC(N)=O)n2)cc(OC)c1OC`, which activation factor is on record?
Answer: 0.884

Question: What about the activity change, negative = activation of the same compound?
Answer: 11.6% (inactive)

Question: Which activation factor does the source give for `CSc1cccc(NC(=O)Nc2ccccc2)c1` here?
Answer: 2.1

Question: And the activity change, negative = activation?
Answer: -110% (active)

Question: With `O=C(Nc1nnc(SCc2ccccc2Cl)s1)C1COc2ccccc2O1` (stereo not given) as the compound, how does the activation factor read?
Answer: 0.965

Question: What about the activity change, negative = activation of the same compound?
Answer: 3.5% (inactive)

Question: How did the activation factor turn out when `COc1ccc(CCNC(=O)c2ccc(Cl)cc2Cl)cc1` was run?
Answer: 1.19

Question: What about the activity change, negative = activation of the same compound?
Answer: -18.9% (inactive)

Question: Which results are given for `CC(C)(C)c1ccc(OCC(=O)NCc2ccco2)c(Br)c1`?
Answer: activation factor: 0.869; activity change, negative = activation: 13.1% (inactive)

Question: For `COC(=O)c1ccc(NC(=O)Nc2cccc(F)c2)cc1`, which activation factor is on record?
Answer: 1.97

Question: And the activity change, negative = activation?
Answer: -97.4% (active)

Question: Which results are given for `COC(=O)c1cn(NC(=O)C2CCCO2)c(=O)c2ccccc12` (stereo not given)?
Answer: activation factor: 1.03; activity change, negative = activation: -3.3% (inactive)

Question: For `CCOC(=O)c1c(-c2ccccc2)oc2ccc(O)c(CN(C)C)c12`, which activation factor is on record?
Answer: 0.909

Question: What about the activity change, negative = activation of the same compound?
Answer: 9.15% (inactive)

Question: Which results are given for `Cc1ccc(NC(=O)C2CC(=O)n3c(nc4ccccc43)N2)cc1Cl` (stereo not given)?
Answer: activation factor: 2.25; activity change, negative = activation: -125% (active)

Question: Which results are given for `CC[C@]12c3[nH]c4cc(CCC(=O)N(C)C)ccc4c3CCN1C(=O)[C@@H](CC(=O)NCCN1CCOCC1)C[C@@H]2C(=O)N1CCN(C(=O)C2CC2)CC1`?
Answer: activation factor: 1.07; activity change, negative = activation: -6.6% (inactive)

Question: With `CCCn1c(Nc2ccccc2C)nc2ccccc21` as the compound, how does the activation factor read?
Answer: 0.988

Question: And the activity change, negative = activation?
Answer: 1.25% (inactive)

Question: With `Cc1cc(NC(=O)Nc2ccc(Cl)c(Cl)c2)n(-c2ccccc2)n1` as the compound, how does the activation factor read?
Answer: 2.79

Question: And the activity change, negative = activation?
Answer: -179% (active)

Question: What does the source list for `COc1cccc(NC(=O)Nc2cccn(Cc3ccccc3)c2=O)c1`?
Answer: activation factor: 1.01; activity change, negative = activation: -1.1% (inactive)

Question: `COCCn1c(Sc2ccccc2)nc2c1c(=O)[nH]c(=O)n2C` was tested. Which activation factor did it give?
Answer: 1.07

Question: And the activity change, negative = activation?
Answer: -6.95% (inactive)

Question: What does the source list for `O=C(CCCc1ccccc1)Nc1ccnn1C1CCN(Cc2ccc(Cl)cc2)CC1`?
Answer: activation factor: 2.18; activity change, negative = activation: -118% (active)

Question: `CCN(CC)S(=O)(=O)c1cccc(C(=O)Nc2cccc(C)c2)c1` was tested. Which activation factor did it give?
Answer: 0.938

Question: What about the activity change, negative = activation of the same compound?
Answer: 6.2% (inactive)

Question: `COc1cccc(NC(=O)COC(=O)c2cc(S(=O)(=O)N3CCOCC3)ccc2C)c1` was tested. Which activation factor did it give?
Answer: 0.964

Question: What about the activity change, negative = activation of the same compound?
Answer: 3.65% (inactive)

Question: How did the activation factor turn out when `O=C(Nc1ccc2c(c1)nc1n2CCOC1)c1ccco1` was run?
Answer: 1.29

Question: And the activity change, negative = activation?
Answer: -29.5% (inactive)

Question: How did the activation factor turn out when `Cc1cccc(NC(=O)CC2NC3CCCCC3NC2=O)c1` (stereo not given) was run?
Answer: 0.974

Question: And the activity change, negative = activation?
Answer: 2.55% (inactive)

Question: For `CN(C(=O)C1CCOC1)c1nnc(-c2ccncc2)s1` (stereo not given), which activation factor is on record?
Answer: 0.913

Question: And the activity change, negative = activation?
Answer: 8.65% (inactive)

Question: Which results are given for `Cc1cc2cc(CNC(=S)NCc3ccccc3)ccc2n1C`?
Answer: activation factor: 1.2; activity change, negative = activation: -20% (inactive)

Question: Which activation factor does the source give for `C=CCONC(=O)Cc1ccccc1` here?
Answer: 1.1

Question: What about the activity change, negative = activation of the same compound?
Answer: -9.55% (inactive)
